Measured values reported in the supplement of paper PMC12636033.
± gives the standard deviation of the averaged measurements. The full ranking holds about 33,000 sequences; the median of “E-score (rank enrichment, -0.5 to 0.5)” is about -0.0028, and the highest 2% start at about 0.23. The sample holds the highest values, similar sequences and a random draw of the others, so the mix is not that of the screen.

Test system: 2Sb-muMax20 (muMax20 with two 1,3-bis(methyl)benzene Cys staples, A13C/A17C and Q88C/A92C, C-terminal Lys)
Test: PBM 8-mer E-score (E-score (rank enrichment, -0.5 to 0.5)); higher = stronger preferential binding
Protocol: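 Protein binding microarray (universal PBM chip covering all 10-mers in fixed probe flanks) with chemically synthesized human Max(13-93) bHLH-LZ analogs (not full-length Max) bearing noncanonical residues (hArg, Tha, Aib, Nle at 65) and aromatic Cys staples. Read-out per 8-mer (and its reverse complement): E-score (rank-based enrichment, -0.5 to 0.5) and Z-score of median probe intensity.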

Sequence	PBM 8-mer E-score
AGACACAA	0.00927 ± 0.0092
ATGTAGTA	0.268 ± 0.012
GGATCTTA	-0.014 ± 0.071
GGGAATAC	0.0722 ± 0.022
ACCCCTAA	0.218 ± 0.037
AGTTCAAA	-0.0257 ± 0.13
AGAGCCAT	-0.0498 ± 0.022
CAATATTA	0.106 ± 0.017
ATTTGGGA	0.209 ± 0.0036
CCGCTGCC	-0.123 ± 0.029
ACATATCA	0.2689 ± 0.00057
CCATGCGA	0.0911 ± 0.01
CCGATAGC	-0.195 ± 0.0074
GATCTTGA	0.246 ± 0.03
AGTTATAA	0.141 ± 0.061
ATCACAAA	0.187 ± 0.032
ACCCCTAG	0.11 ± 0.029
CGTGGGGA	0.0752 ± 0.016
GCTCTCTA	-0.0575 ± 0.015
ATGCTAGC	0.17 ± 0.0032
ATACTTTA	0.254 ± 0.079
AACGTGGC	0.192 ± 0.021
ATCACGCG	0.239 ± 0.026
GATATGAA	0.103 ± 0.013

Sequence	PBM 8-mer E-score
TACAACAA	0.268 ± 0.0087
ATTGGTTC	0.0837 ± 0.026
GCAAATCA	-0.0255 ± 0.056
ACGTTTAG	0.0678 ± 0.079
AACAATTC	0.141 ± 0.011
AACATGTT	0.122 ± 0.0036
ATATGGCG	0.123 ± 0.007
ACCTCTGA	-0.0896 ± 0.0083
ACGCGCGG	0.178 ± 0.038
ATCGCCAA	-0.0483 ± 0.083
ATCGTAAA	0.0946 ± 0.014
ATTGTAGC	-0.106 ± 0.0083
ACGTGGAG	0.279 ± 0.0086
AATTTGGG	0.29 ± 0.015
CATGCGTA	0.2542 ± 0.0016
AGTATAAC	-0.0733 ± 0.029
ATTGGGCC	-0.04 ± 0.093
CACCGAGG	-0.221 ± 0.014
AACAGATA	-0.0213 ± 0.017
AAGATCTG	0.0847 ± 0.069
AAAGCAAT	0.268 ± 0.011
CAATAATA	0.233 ± 0.066
AGTAGGGG	0.306 ± 0.0088
ACTGGGTG	0.00505 ± 0.024

Sequence	PBM 8-mer E-score
ACAAATTA	0.0394 ± 0.025
AATATGAG	-0.034 ± 0.019
GGAGGACA	-0.0957 ± 0.0057
TATACAAA	0.176 ± 0.037
CAGTAGGG	0.111 ± 0.065
CTACCCCA	0.259 ± 0.021
TTATGAAA	-0.0227 ± 0.036
ATGGCGCA	0.239 ± 0.057
CACATGTC	-0.0158 ± 0.02
AGACGTAC	-0.0467 ± 0.078
ACGTGCAA	0.252 ± 0.037
CAGCCTCG	-0.0714 ± 0.034
GCAGAAAA	0.0213 ± 0.046
CGGGATTA	0.032 ± 0.017
GTATGATA	0.258 ± 0.026
CCCATTGA	0.02 ± 0.063
ATTTAGCG	0.0611 ± 0.079
GACAAGTC	-0.141 ± 0.038
CAAGTAAA	0.114 ± 0.018
CTTGCTGA	-0.0397 ± 0.039
TCCGTCCA	-0.0552 ± 0.013
CACATGTG	0.395 ± 0.00083
AGATGTTG	-0.0885 ± 0.12
CATAATAA	0.123 ± 0.049

Sequence	PBM 8-mer E-score
ACCGCGGT	-0.115 ± 0.037
AATACTCA	0.102 ± 0.013
ACTACTAG	0.241 ± 0.027
GGGCAGAC	-0.0224 ± 0.074
GGGGGAAA	0.0837 ± 0.028
CACACCTC	0.11 ± 0.0036
ATATGATG	0.141 ± 0.0096
CAAAGCAA	0.173 ± 0.058
CAGCCATC	0.0539 ± 0.04
GAAATCCA	-0.0749 ± 0.093
AAAAGTAA	0.0725 ± 0.087
CTTGGGCA	0.0256 ± 0.03
ATAACATC	0.211 ± 0.049
TACGTGAA	0.0248 ± 0.06
CAGGACCA	-0.196 ± 0.036
CGTGCACA	0.123 ± 0.094
ATAATGGC	0.012 ± 0.012
CGTTGCTC	-0.0317 ± 0.009
ACGAGACG	0.0104 ± 0.13
CTATTAGA	-0.0815 ± 0.044
ACAAAACG	0.262 ± 0.006
ACCAACTA	0.0506 ± 0.082
GGCCCCAA	0.134 ± 0.045
GACTGAGC	-0.267 ± 0.057

Sequence	PBM 8-mer E-score
CAGCCCCA	0.166 ± 0.062
CATATGGA	0.0953 ± 0.063
TGCCCGAA	-0.0214 ± 0.05
GATTTCCC	0.0913 ± 0.071
GCTGGGAA	-0.192 ± 0.031
ACGGTCAG	-0.313 ± 0.0032
GTTCGTAA	-0.00989 ± 0.0088
CCATGTAC	-0.0138 ± 0.036
AGAAGTAA	0.141 ± 0.011
CCCGGCCG	-0.233 ± 0.084
ACGCCCCC	-0.18 ± 0.1
CGAATGTA	0.241 ± 0.011
AAACCCCC	-0.275 ± 0.038
CGCATTAA	0.0701 ± 0.0015
CACGTGGG	0.438 ± 0.0088
GGGAATGA	0.322 ± 0.017
TTACCCAA	0.26885 ± 6.4e-05
GAAGTGCA	0.122 ± 0.077
ACATCGGT	-0.142 ± 0.022
CCCGAAAA	0.0645 ± 0.051
AACTGTCG	-0.138 ± 0.016
CACCAGAA	-0.00913 ± 0.061
GGTGGGTA	0.282 ± 0.063
GAGTGCAC	-0.0155 ± 0.11

Sequence	PBM 8-mer E-score
GTCTTCAC	-0.127 ± 0.079
CAACCGGG	-0.22 ± 0.053
ACAATAAT	0.2723 ± 0.0017
ACACCTCA	0.0903 ± 0.038
AGAAATGC	0.177 ± 0.015
GTATTAGA	0.201 ± 0.063
CTGGGGCA	-0.128 ± 0.0081
AGGGGCAC	-0.0355 ± 0.044
GAAAGACC	-0.0392 ± 0.039
GTACAACA	0.159 ± 0.0065
ATGAGGCA	0.0329 ± 0.044
CCATCTTC	0.0281 ± 0.036
ACCATAAG	0.0575 ± 0.0016
AGCATGCA	0.3172 ± 0.00083
GACTTCAC	-0.0215 ± 0.052
GGCGGGAA	0.0557 ± 0.014
ACCACGTC	-0.01627 ± 2.1e-05
GCTACTAA	0.082 ± 0.075
TATCTTGA	0.163 ± 0.012
CTACAAAA	0.0645 ± 0.037
CAATCACA	0.0918 ± 0.051
CCCAATTC	0.247 ± 0.0082
AAGCAACT	0.00018 ± 0.012
AGAGTGAC	-0.11 ± 0.0053

Sequence	PBM 8-mer E-score
CCCATAAG	0.277 ± 0.06
AGGTAGCG	-0.0415 ± 0.0036
ACATTTTA	0.242 ± 0.054
ATTCTTCA	0.00503 ± 0.029
CTTTACGA	-0.11 ± 0.061
AACATGTC	0.11 ± 0.051
CTATAATA	0.0375 ± 0.0029
AATACAAC	0.218 ± 0.053
TAGCCCAA	0.0876 ± 0.027
AAGACGTC	0.0152 ± 0.028
CTGGGGAA	-0.106 ± 0.0058
AGGCGCTA	-0.116 ± 0.03
GTAAGGGA	-0.0384 ± 0.016
ATCGACGC	0.0538 ± 0.027
ATACACAT	0.244 ± 0.02
AGCACGTC	-0.156 ± 0.042
AATCACAC	0.131 ± 0.016
AATGAAGA	0.0161 ± 0.012
AAGCCCCG	0.0771 ± 0.022
AAAATATA	0.178 ± 0.027
AATAAGTA	0.285 ± 0.0052
AGAATTGG	0.092 ± 0.037
TGCGAGCA	0.146 ± 0.052
AAAACTGC	-0.0787 ± 0.029

Sequence	PBM 8-mer E-score
GACGGAAC	-0.127 ± 0.049
CGATCAGA	-0.199 ± 0.015
AATTGGTG	0.142 ± 0.023
GTATTGAA	0.0851 ± 0.057
GACCAGAC	-0.231 ± 0.026
ATCATGAG	0.0432 ± 0.081
CGCCCCCC	-0.286 ± 0.14
TACAGAAA	0.256 ± 0.021
CTAAAGTA	-0.0474 ± 0.011
ATGGTGCA	0.196 ± 0.05
CGCATGCG	0.279 ± 0.067
TATAACCA	0.125 ± 0.024
ATATTAGA	0.245 ± 0.0043
AGGGTTGC	-0.0164 ± 0.024
GGGAATAA	0.273 ± 0.024
ATGGGGAC	0.108 ± 0.083
CCTTTATA	0.0289 ± 0.054
ATGCTTCC	-0.0299 ± 0.042
ACCGTCAG	-0.115 ± 0.051
AATGAACA	0.129 ± 0.016
ACCATTAA	0.298 ± 0.038
ACATCCTC	0.028 ± 0.067
ATTAACTC	0.136 ± 0.005
CTGCACGC	0.0673 ± 0.012

Sequence	PBM 8-mer E-score
AGTGCATC	-0.00688 ± 0.015
CCCGCCAC	0.239 ± 0.034
ATGAACTC	-0.04627 ± 0.0002
ATAAATTG	0.165 ± 0.082
ATGGCCAC	-0.0293 ± 0.011
AAGTATGA	0.139 ± 0.069
ACCCCTCA	0.307 ± 0.0085
CTACGCGC	-0.0145 ± 0.047
ATCATAAT	0.232 ± 0.024
CGCATGCA	0.171 ± 0.028
TTATATAA	0.241 ± 0.086
AAGGGCCG	-0.18 ± 0.018
GTCCCCAC	0.0697 ± 0.074
AGCATTAC	-0.0652 ± 0.011
AACACAAA	0.25 ± 0.03
ATTAATGG	0.0434 ± 0.0092
GCACGTAC	0.0889 ± 0.026
CGGCGCCG	-0.0151 ± 0.033
GTAATTAC	0.2036 ± 0.0011
AAACTTGA	0.163 ± 0.048
AGTATAAG	0.272 ± 0.011
AACGGCGA	-0.0512 ± 0.014
CCAGTAGA	-0.0423 ± 0.068
CTTGGAAC	0.128 ± 0.018
